This is part of a sample that, as a whole, favours compounds with a hit. Of some 83,000 tested, about 20% had one in any assay.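 In brief: 96-well plates, 48 h treatment, single concentration, percent growth endpoint.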 A number with no mark means an inactive call. Active and inactive are the calls of the source. Rule for the calls: active = growth percent below 10; inactive = the rest.
What follows are compounds tested on MDA-MB-468 breast (assay: NCI-60 one-dose screen, 48 h (100 = growth as untreated, 0 = no growth, -100 = all killed)). Details: 10 µM unless noted.

Row | SMILES | growth
1 | CC(C)CC1NC(=O)C(CCCN)NC(=O)C(C(C)C)NC(=O)C2CCCN2C(=O)C(Cc2ccccc2)NC(=O)C(CC(C)C)NC(=O)C(CCCN)NC(=O)C(C(C)C)NC(=O)C2CCCN2C(=O)C(Cc2ccccc2)NC1=O (stereo not drawn) | -78.1% (active)
2 | N#CC1(C#N)C(c2cccs2)NC(c2cccs2)C1(C#N)C#N (stereo not drawn) | 104%
3 | COc1cc(-c2nc3c(c(C)nc4c3nnn4-c3ccccc3)c(=O)o2)cc(OC)c1OC | 110%
4 | COc1ccc(C(=O)C2OC3=C(C(=O)CC(C)(C)C3)C2c2cccc(Oc3ccccc3)c2)cc1 (stereo not drawn) | 94.3%
5 | CC(=O)/C(C)=N\OC(=O)Nc1ccccc1 | 114%
6 | CC(NC(N)=S)c1ccccc1 (stereo not drawn) | -11.5% (active)
7 | N#Cc1c(-c2cccc(Cl)c2)cc(-c2cccc(F)c2)[nH]c1=O | 87.1%
8 | C1=Cc2ccccc2N(c2nnc(-c3ccccc3)o2)c2ccccc21 | 98.7%
9 | C=C(CNCCc1ccc(O)cc1)[C@@H]1CC[C@]2(CO)CC[C@]3(C)[C@H](CC[C@@H]4[C@@]5(C)CCC(=O)C(C)(C)[C@@H]5CC[C@]43C)[C@@H]12 | 8.97% (active)
10 | O=C1c2c[n+](Cc3ccccc3)ccc2-c2nc3ccccc3c3ccnc1c23 | -59.2% (active)
11 | Nc1ncnc2c1c(-c1ccc(Oc3ccccc3)cc1)nn2C[C@H]1SSC[C@H]1O | -5.04% (active)
12 | Cc1ccc(-c2cc(C(=O)Nc3ccc(S(=O)(=O)N4CCCCC4)cc3)[nH]n2)c(O)c1 | 38.8%
13 | O=C(CCCn1c(=O)c2sc3ccccc3c2n2nnc(-c3ccccc3)c12)NCCc1cnc[nH]1 | -42.1% (active)

— PubChem BioAssay (NCI)
